# HT1080NT lethal = qHTS for induction of synthetic lethality in tumor cells producing 2HG: qHTS for the HT-1080-NT fibrosarcoma cell line | 1.6% of 360,000 active | Potency, µM (highest dose often 46.1 µM), for inactives: at the top dose activity, negative = less viability, actives largely listed as cytotoxic | AID 686970, 2013 | HT-1080-NT fibrosarcoma viability, CellTiter-Glo ATP luminescence, 48 h;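 further: NT is the 2HG producing partner of a matched IDH1 knockdown line; 0% = DMSO-treated cells and -100% = media-only wells without cells; nearly all actives have a fitted effect of over 55% in size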
#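 Viability of the 2HG-overproducing fibrosarcoma line after 48 hours of compound exposure at 37 degrees C was determined by luminescence with CellTiter-Glo, and concentration-effect curves were then fitted and categorized.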
# KB-V1 cytotox = qHTS assay for MDR1-selective chemotherapeutics: Primary screen using the drug-selected MDR subline cells KB-V1 | KB-V1 MDR cells viability, CellTiter-Glo, 72 h | Potency, µM (titrated, usually from 46.1 µM), usual class: cytotoxic | 3.4% of 400,000 active | AID 1347076, 2019; further: nearly all actives have a fitted effect of over 60% in size
#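 Following 72 h at 37 degrees C with compound, KB-V1 cell viability was read by CellTiter-Glo luminescence, medium being phenol-red-free DMEM plus 10% FBS; concentration-response parameters came from normalized, curve-fitted qHTS data.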
# TDP1 cell noCPT = qHTS for Inhibitors of human tyrosyl-DNA phosphodiesterase 1 (TDP1): qHTS in cells in absence of CPT. AID 686978, 2013. 15% of 420,000 active. DT40 Tdp1-/- hTDP1 cells, no CPT, ATP luminescence, 48 h. Potency, µM (doses to about 46.2 µM), without a hit: top-dose activity change, negative = growth inhibition, hits mostly inhibitors; further: nearly all actives have a fitted effect of over 55% in size
#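 Growth kinetics read by CellTiter-Glo luminescence after ≥48 hr at 37 °C. Cells: DT40 Tdp1-/- stably carrying human TDP1, 400 per well, compound exposure in the absence of CPT (DMSO vehicle).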
# TDP1 cell CPT = qHTS for Inhibitors of human tyrosyl-DNA phosphodiesterase 1 (TDP1): qHTS in cells in presence of CPT | chicken DT40 Tdp1-/-;hTDP1 cells + 20 nM CPT, ATP luminescence, 48 h | Potency, µM (series often up to 46.2 µM), for inactives: at the highest dose activity change, negative = growth inhibition, most hits filed as inhibitors | 12% of 420,000 active | AID 686979, 2013; further: nearly all actives have a fitted effect of over 55% in size
#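 Chicken DT40 Tdp1-/- cells stably complemented with human TDP1 were seeded at 400 cells/well in medium containing 20 nM camptothecin, exposed to pin-transferred compounds, and grown at 37 °C for at least 48 hr. Viability was read as ATP luminescence.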
# KB-3-1 tox = qHTS assay for MDR1-selective chemotherapeutics: Primary screen using the parental adenocarcinoma cell KB-3-1; 1.4% of 400,000 active; KB-3-1 viability, CellTiter-Glo ATP luminescence, 72 h; Potency, µM (top dose mostly 46.1 µM), hits mostly cytotoxic; further: nearly all actives have a fitted effect of over 60% in size
#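 Cytotoxicity in the drug-sensitive parental line KB-3-1 was scored as loss of CellTiter-Glo luminescence following 72 h incubation with compound. Values come from curve fitting of normalized concentration-response data.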
# HT1080 IDH1KD tx = qHTS for induction of synthetic lethality in tumor cells producing 2HG: qHTS for the HT-1080-IDH1KD cell line; HT-1080 IDH1 knockdown viability, ATP luminescence, 48 h; Potency, µM (doses to about 46.1 µM), for inactives: top-dose activity, negative = toxicity, hits mostly cytotoxic; 2% of 360,000 active;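 further: 0% = DMSO wells and -100% = cell-free medium wells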
#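 IDH1KD HT-1080 cells, 750/well, RPMI + 5% FBS; compound pinned after 2 h settling; 48 h, 37 °C; CellTiter-Glo luminescence; % activity normalised to DMSO and no-cell wells; curves fitted, classed by r2 and efficacy.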
# * marks the source's active call; other numbers are inactive results; i = inactive; ? = inconclusive; · = not tested or not shown; ! = a repeat was not active; [ ] = dose if it differs, or a comment. In the library only some 19% were active in any assay of this set; here they are far more common. The call rests on the fitted dose curve; in most records, active means well fitted curve in the direction sought with a large enough effect; inconclusive means small, poorly fitted or top-dose-only effect, or another doubt; inactive means no such curve, though single readings can be large; an effect the other way counts as inactive or inconclusive. Unless noted, on the % scale 0 is the no-effect control and ±100 the full control effect; potency means the concentration at half of the fitted maximal effect.
SMILES,HT1080NT lethal,KB-V1 cytotox,TDP1 cell noCPT,TDP1 cell CPT,KB-3-1 tox,HT1080 IDH1KD tx
Cn1c(-[n+]2c(-c3ccccc3)cc(-c3ccccc3)cc2-c2ccccc2)nc2c([N+](=O)[O-])cccc21,?,?,18µM*,9.2µM*,?,?
Cc1cc(=O)oc2cc(OCC(=O)Nc3ccc(S(=O)(=O)N(C)C)cc3)ccc12,0%,i,-14%,-14%,i,4%
Cc1cc(C)cc(C(=O)OCC(=O)Nc2cccc(S(=O)(=O)NC3=NCCCCC3)c2)c1,0%,16µM*,?,?,?,-8%
CCOC(=O)c1c(C)sc(-c2c(-c3ccc4c(c3)OCCO4)[nH]c3c2c(=O)n(C)c(=O)n3C)c1O,·,i,18µM*,18µM*,i,·
CN(C(=O)c1cc2ccccc2oc1=O)C1(C)CCS(=O)(=O)C1 (stereo unspecified),2%,i,2%,0%,i,6%
CNC[C@@H]1CC[C@@H](N)[C@@H](O[C@H]2[C@H](O)[C@@H](O[C@H]3OC[C@](C)(O)[C@H](NC)[C@H]3O)[C@H](N)C[C@@H]2N)O1,·,·,8%,4%,·,·
COCCn1c(N)c(C(=O)OCc2ccccc2)c2nc3ccccc3nc21,-8%,i,?,-8%,i,-8%
O=C(NC1CCCC1)C1CCN(S(=O)(=O)c2ccccc2)CC1,4%,i,0%,6%,i,8%
O=C1CCSc2ccc(S(=O)(=O)Nc3ccc(Cl)c(C(F)(F)F)c3)cc2N1,·,i,·,·,i,·
Cn1c(=O)oc2cc(S(=O)(=O)N3CCCC(C(=O)N4CCc5ccccc5C4)C3)ccc21 (stereo unspecified),-10%,i,15µM*,16µM*,i,-2%
CCOC(=O)c1c(N)nn(C(=O)C(C)C)c1-c1ccccc1,-4%,?,13µM*,?,i,-28%
CC1(C(=O)NS(=O)(=O)c2ccc(F)cc2F)CCN1C(=O)CCc1ccccc1 (stereo unspecified),4%,i,0%,-3%,i,8%
CCC(C)NC(=O)c1cn(CC)c2cc(N3CCN(C(=O)c4ccco4)CC3)c(F)cc2c1=O (stereo unspecified),-22%,i,13µM*,16µM*,i,-15%
O=C(NCCn1cc(SCc2cccc(F)c2)c2ccccc21)c1cccc(C(F)(F)F)c1,·,21µM*,16µM*,?,i,·
Cc1ccc(/C=C2\SC(=S)N(CCCC(=O)Nc3ccccn3)C2=O)cc1,0%,?,?,?,?,-7%
O=C(NCCc1ccccc1)C1CCN(Cc2cc3ccccc3n2Cc2ccccc2)CC1,·,i,21µM*,?,i,·
O=[N+]([O-])c1ccc(N2CCN(c3ccccc3F)CC2)c(S(=O)(=O)N2CCOCC2)c1,-7%,7.3µM*,?,-25%,i,0%
NC(=S)N/N=C\c1ccc(-c2cccc(Cl)c2Cl)o1,-29%,1.3µM*,4.6µM*,5.2µM*,5.8µM*,-14%
Cc1scc(C(=O)N2CCN(c3ccc(Cl)cc3)CC2)c1C,-28%,?,?,?,i,-10%
CCN1CCN(c2ccc(NC(=O)c3ccc4c(c3)[nH]c(=O)n4Cc3ccc(F)cc3)cc2)CC1,-19%,i,29µM*,18µM*,i,-23%
Cc1nc2cc(-c3ccccc3)nn2c(N)c1-c1ccccc1,16%,i,?,-11%,i,0%
Cc1sc(NC(=O)c2ccc(OCC(C)C)cc2)c(C(N)=O)c1-c1ccc(Cl)cc1Cl,-5%,i,7.3µM*,9.2µM*,i,-1%
CCOc1ccccc1-n1c(SCC(=O)NC2CCCC2)nnc1-c1ccoc1C,7%,i,14µM*,?,i,3%
C(=C\c1c[nH]c2ccccc12)/c1cc[n+](C2CCCCC2)cc1,·,i,?,-12%,i,·
COc1cc(NCc2ccc3nc(N)nc(N)c3c2C)cc(OC)c1OC,·,·,0.12µM*,0.38µM*,·,·
SMILES,HT1080NT lethal,KB-V1 cytotox,TDP1 cell noCPT,TDP1 cell CPT,KB-3-1 tox,HT1080 IDH1KD tx
O=C(NC(=S)Nc1ccccc1N1CCN(C(=O)c2ccccc2)CC1)c1ccccc1F,-15%,i,18µM*,16µM*,i,?
CCNc1ncc2nc(-c3ccc(Cl)cc3)c(=O)n(C[C@H]3CCCO3)c2n1,·,·,-8%,-5%,·,·
CCC(=O)Nc1ccc(NCc2cccs2)cc1,15%,i,-13%,12%,i,17%
CCOc1ccc(OCC)c(NC(=O)CN2CCN(CC(=O)NC(C)C)CC2)c1,3%,i,?,15µM*,i,2%
Cc1ccc(NC(=O)CN2C(=O)COc3ccc(S(=O)(=O)N4CCCC4)cc32)cc1C,-6%,i,?,-1%,i,-7%
CCc1ccccc1NC(=O)C1C2C=CC(O2)C1C(=O)O (stereo unspecified),?,i,11%,8%,i,9%
Nc1nonc1C(=O)NCCNCc1c(OCc2ccccc2F)ccc2ccccc12,?,i,11µM*,11µM*,?,10µM*
CCOC(=O)c1ccc(NC(=O)c2oc3ccc4c(c3c2C)C(=O)CC(C)(CC)O4)cc1 (stereo unspecified),·,i,21µM*,?,i,·
Cc1c(CNC2CCCC2)c(C(=O)O)c(C)n1Cc1ccccc1,-1%,i,-21%,-17%,i,8%
O=C(NCc1ccccc1)C(c1ccccc1)n1c(=O)c(-c2ccco2)nc2ccccc21 (stereo unspecified),1%,i,21µM*,?,i,3%
COc1cccc(C2c3[nH]c4ccccc4c3CCN2CCCn2cccn2)c1 (stereo unspecified),-15%,i,?,?,i,-13%
Cc1ccccc1-n1c(SCC(=O)Nc2ccccc2)nc2nc3c(cc2c1=O)CCCC3,-7%,?,16µM*,?,?,-4%

# High-throughput results as filed in PubChem BioAssay.
